Results: PubChem BioAssay (NCI)
About 79,000 compounds went through this panel and 15% of them were active in at least one assay; those are over-represented in the sample as a whole. Unmarked numbers belong to inactive results. The source made the active and inactive calls. Rule as the data show it: active = growth inhibition above about 70%; inactive = the rest.

Legend:
[1] = NCI Yeast Anticancer Drug Screen. Data for the rad52 strain (AID 147);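 also: 0% = growth of vehicle-treated control cultures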; details: S. cerevisiae rad52 mutant growth inhibition, active compounds read high
Outline: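 Read-out: growth inhibition versus vehicle-treated controls. Cells were a DNA repair-deficient yeast strain treated with compounds.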

[2] = NCI Yeast Anticancer Drug Screen. Data for the rad50EPP+ strain (AID 151);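 also: 0% = growth of vehicle-treated control cultures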; details: S. cerevisiae rad50 mutant strain, active compounds read high
Outline: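 Growth inhibition read against vehicle controls in rad50EPP+ yeast, a strain altered in DNA damage repair, after compound exposure.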

[3] = NCI Yeast Anticancer Drug Screen. Data for the rad50 strain (AID 155);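 also: 0% = growth of vehicle-only cultures of the same strain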; details: S. cerevisiae rad50 strain growth inhibition, active compounds read high
Outline: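 Genetically altered yeast (DNA repair pathway); compound treatment; growth inhibition vs vehicle ctrl.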

[4] = NCI Yeast Anticancer Drug Screen. Data for the mec2-1 strain (AID 157); details: S. cerevisiae mec2-1 strain, active compounds read high
Outline: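 Yeast mec2-1 mutant treated with compound. Readout: growth inhibition vs vehicle controls.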

[5] = NCI Yeast Anticancer Drug Screen. Data for the rad14 strain (AID 159);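 also: 0% = growth of vehicle-treated control cultures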; details: S. cerevisiae rad14 strain growth inhibition, active compounds read high
Outline: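 Test compounds were applied to a repair-deficient yeast strain. Its growth was then compared with that of cultures given vehicle alone, and inhibition was expressed relative to those controls.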

[6] = NCI Yeast Anticancer Drug Screen. Data for the sgs1 mgt1 strain (AID 161);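 also: 0% = growth of cultures given vehicle only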; details: S. cerevisiae sgs1 mgt1 strain, active compounds read high
Outline: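 Read-out: growth inhibition vs vehicle controls. Cells: mutant yeast strain deficient in DNA damage repair.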

[7] = NCI Yeast Anticancer Drug Screen. Data for the CLN2oe strain (AID 163);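 also: 0% = growth of vehicle-only control cultures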; details: S. cerevisiae CLN2oe strain, active compounds read high
Outline: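 Read-out: yeast growth inhibition, expressed relative to vehicle-only controls. The strain bears an engineered cell-cycle alteration.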

[8] = NCI Yeast Anticancer Drug Screen. Data for the cln2 rad14 strain (AID 165);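 also: 0% = growth equal to vehicle treated cultures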; details: S. cerevisiae cln2 rad14 strain, active compounds read high
Outline: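 cln2 rad14 yeast strain; compound exposure; growth inhibition read vs vehicle controls.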

[9] = NCI Yeast Anticancer Drug Screen. Data for the bub3 strain (AID 167); details: S. cerevisiae bub3 mutant strain, active compounds read high
Outline: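 Yeast carrying a defined mutation is treated with each compound, and growth is compared with that of vehicle-exposed cells to give inhibition.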

[10] = NCI Yeast Anticancer Drug Screen. Data for the wt2 strain (AID 169);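 also: 0% = growth of vehicle-treated yeast cultures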; details: S. cerevisiae wt2 strain growth inhibition, active compounds read high
Outline: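 Read-out: growth inhibition versus vehicle-treated control cultures after compound exposure of the yeast strain.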

[11] = NCI Yeast Anticancer Drug Screen. Data for the mlh1 strain (AID 171);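 also: 0% = growth of vehicle-treated control cultures of the same strain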; details: S. cerevisiae mlh1 strain growth inhibition, active compounds read high
Outline: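 Read-out: growth inhibition versus vehicle controls. Strain: engineered yeast with a defined DNA repair or cell cycle defect, compound-treated.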

[12] = NCI Yeast Anticancer Drug Screen. Data for the sgs1 strain (AID 173);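 also: 0% = growth of vehicle-only control cultures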; details: S. cerevisiae sgs1 mutant, active compounds read high
Outline: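 Read-out: yeast growth inhibition relative to vehicle controls, following compound exposure of a strain with a defined DNA repair/cell cycle alteration.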

[13] = NCI Yeast Anticancer Drug Screen. Data for the mlh1 rad18 strain (AID 175); details: S. cerevisiae mlh1 rad18 strain growth inhibition, active compounds read high
Outline: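 Yeast w/ defined DNA-repair lesions; compound exposure; growth vs vehicle controls → % inhibition.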

[14] = NCI Yeast Anticancer Drug Screen. Data for the rad18 strain (AID 177); details: S. cerevisiae rad18 mutant growth inhibition, active compounds read high
Outline: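 Readout: growth inhibition vs vehicle controls. Cells: genetically altered yeast strain, DNA repair defect.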

[15] = NCI Yeast Anticancer Drug Screen. Data for the wt1 strain (AID 149);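 also: 0% = growth of vehicle-treated wt1 cultures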; details: S. cerevisiae wt1 strain (SPY 50644) growth inhibition, active compounds read high
Outline: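 wt1 yeast, compound-treated; % growth inhibition vs vehicle control.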

[16] = NCI Yeast Anticancer Drug Screen. Data for the mgt1 strain (AID 153); details: S. cerevisiae mgt1 mutant growth inhibition, active compounds read high
Outline: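 mgt1 yeast grown with test compound; read-out is growth inhibition versus vehicle-treated cultures.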

[17] = at 5.0 µM (retest, dose inferred, filed as 0.5)
[18] = at 50.0 µM (retest, dose inferred, filed as 5.0)

O=C1Nc2ccc(Br)cc2C1=Nc1ccc(Cl)cc1
growth inhibition ([1]; at 1.2 µM): -20% | growth inhibition ([1]; at 3.7 µM): -12% | growth inhibition ([1]; at 11.0 µM): 9% | growth inhibition ([1]; at 33.0 µM): 42% | growth inhibition ([1]; at 100.0 µM): 64% | growth inhibition ([2]; at 1.2 µM): -45% | growth inhibition ([2]; at 3.7 µM): -10% | growth inhibition ([2]; at 11.0 µM): -8% | growth inhibition ([2]; at 33.0 µM): 8% | growth inhibition ([2]; at 100.0 µM): 41% | growth inhibition ([3]; at 1.2 µM): -29% | growth inhibition ([3]; at 3.7 µM): -20% | growth inhibition [3, 17]: 70% (active) | growth inhibition ([3]; at 11.0 µM): 12% | growth inhibition ([3]; at 33.0 µM): 42% | growth inhibition [3, 18]: 100% (active) | growth inhibition ([3]; at 50.0 µM): 57.4% | growth inhibition ([3]; at 100.0 µM): 64% | growth inhibition ([4]; at 1.2 µM): -68% | growth inhibition ([4]; at 3.7 µM): -75% | growth inhibition [4, 17]: 77% (active) | growth inhibition ([4]; at 11.0 µM): -64% | growth inhibition ([4]; at 33.0 µM): -1% | growth inhibition [4, 18]: 100% (active) | growth inhibition ([4]; at 50.0 µM): 54.5% | growth inhibition ([4]; at 100.0 µM): 57% | growth inhibition ([5]; at 1.2 µM): -52% | growth inhibition ([5]; at 3.7 µM): -62% | growth inhibition ([5]; at 11.0 µM): -46% | growth inhibition ([5]; at 33.0 µM): -8% | growth inhibition ([5]; at 100.0 µM): 34% | growth inhibition [6, 17]: 8% | growth inhibition [6, 18]: 71% (active) | growth inhibition ([6]; at 50.0 µM): 53.4% | growth inhibition ([7]; at 1.2 µM): 2% | growth inhibition ([7]; at 3.7 µM): 1% | growth inhibition ([7]; at 11.0 µM): 20% | growth inhibition ([7]; at 33.0 µM): 24% | growth inhibition ([7]; at 100.0 µM): 52% | growth inhibition [8, 17]: 36% | growth inhibition [8, 18]: 54% | growth inhibition ([8]; at 50.0 µM): 34% | growth inhibition ([9]; at 1.2 µM): -38% | growth inhibition ([9]; at 3.7 µM): -26% | growth inhibition [9, 17]: 28% | growth inhibition ([9]; at 11.0 µM): -11% | growth inhibition ([9]; at 33.0 µM): 29% | growth inhibition [9, 18]: 86% (active) | growth inhibition ([9]; at 50.0 µM): 83.4% (active) | growth inhibition ([9]; at 100.0 µM): 81% (active) | growth inhibition ([10]; at 1.2 µM): -20% | growth inhibition ([10]; at 3.7 µM): -12% | growth inhibition ([10]; at 11.0 µM): -10% | growth inhibition ([10]; at 33.0 µM): 14% | growth inhibition ([10]; at 100.0 µM): 47% | growth inhibition ([11]; at 1.2 µM): -16% | growth inhibition ([11]; at 3.7 µM): -24% | growth inhibition ([11]; at 11.0 µM): -3% | growth inhibition ([11]; at 33.0 µM): 8% | growth inhibition ([11]; at 100.0 µM): 46% | growth inhibition ([12]; at 1.2 µM): -25% | growth inhibition ([12]; at 3.7 µM): -27% | growth inhibition ([12]; at 11.0 µM): 3% | growth inhibition ([12]; at 33.0 µM): 33% | growth inhibition ([12]; at 100.0 µM): 54% | growth inhibition [13, 17]: 67% | growth inhibition [13, 18]: 100% (active) | growth inhibition ([13]; at 50.0 µM): 58.5% | growth inhibition ([14]; at 1.2 µM): -24% | growth inhibition ([14]; at 3.7 µM): -13% | growth inhibition ([14]; at 11.0 µM): 2% | growth inhibition ([14]; at 33.0 µM): 32% | growth inhibition ([14]; at 100.0 µM): 60%

Nc1ccc2c(c1)C(=O)c1c(F)cccc1-2
growth inhibition ([15]; at 1.2 µM): -6% | growth inhibition ([15]; at 3.7 µM): -6% | growth inhibition ([15]; at 11.0 µM): -6% | growth inhibition ([15]; at 33.0 µM): -2% | growth inhibition ([15]; at 100.0 µM): 50% | growth inhibition ([2]; at 1.2 µM): 5% | growth inhibition ([2]; at 3.7 µM): 21% | growth inhibition ([2]; at 11.0 µM): 53% | growth inhibition ([2]; at 33.0 µM): 86% (active) | growth inhibition ([2]; at 100.0 µM): 97% (active) | growth inhibition ([16]; at 1.2 µM): -1% | growth inhibition ([16]; at 3.7 µM): -2% | growth inhibition ([16]; at 11.0 µM): 1% | growth inhibition ([16]; at 33.0 µM): 13% | growth inhibition ([16]; at 100.0 µM): 74% (active) | growth inhibition ([3]; at 1.2 µM): -4% | growth inhibition ([3]; at 3.7 µM): 11% | growth inhibition [3, 17]: -129% | growth inhibition ([3]; at 11.0 µM): 30% | growth inhibition ([3]; at 33.0 µM): 87% (active) | growth inhibition [3, 18]: 78% (active) | growth inhibition ([3]; at 50.0 µM): 90.5% (active) | growth inhibition ([3]; at 100.0 µM): 98% (active) | growth inhibition ([4]; at 1.2 µM): 3% | growth inhibition ([4]; at 3.7 µM): 2% | growth inhibition [4, 17]: -48% | growth inhibition ([4]; at 11.0 µM): 18% | growth inhibition ([4]; at 33.0 µM): 13% | growth inhibition [4, 18]: -25% | growth inhibition ([4]; at 50.0 µM): 38.6% | growth inhibition ([4]; at 100.0 µM): 67% | growth inhibition ([5]; at 1.2 µM): 2% | growth inhibition ([5]; at 3.7 µM): 7% | growth inhibition ([5]; at 11.0 µM): 16% | growth inhibition ([5]; at 33.0 µM): 27% | growth inhibition ([5]; at 100.0 µM): 78% (active) | growth inhibition [6, 17]: -70% | growth inhibition [6, 18]: -28% | growth inhibition ([6]; at 50.0 µM): 15.5% | growth inhibition ([7]; at 1.2 µM): -1% | growth inhibition ([7]; at 3.7 µM): 4% | growth inhibition ([7]; at 11.0 µM): 8% | growth inhibition ([7]; at 33.0 µM): 14% | growth inhibition ([7]; at 100.0 µM): 32% | growth inhibition [8, 17]: -55% | growth inhibition [8, 18]: -41% | growth inhibition ([8]; at 50.0 µM): 21.9% | growth inhibition ([9]; at 1.2 µM): -11% | growth inhibition ([9]; at 3.7 µM): -4% | growth inhibition [9, 17]: -60% | growth inhibition ([9]; at 11.0 µM): 1% | growth inhibition ([9]; at 33.0 µM): 12% | growth inhibition [9, 18]: -33% | growth inhibition ([9]; at 50.0 µM): 9% | growth inhibition ([9]; at 100.0 µM): 37% | growth inhibition ([10]; at 1.2 µM): -1% | growth inhibition ([10]; at 3.7 µM): 0% | growth inhibition ([10]; at 11.0 µM): 0% | growth inhibition ([10]; at 33.0 µM): 4% | growth inhibition ([10]; at 100.0 µM): 64% | growth inhibition ([11]; at 1.2 µM): 7% | growth inhibition ([11]; at 3.7 µM): -4% | growth inhibition ([11]; at 11.0 µM): 0% | growth inhibition ([11]; at 33.0 µM): 16% | growth inhibition ([11]; at 100.0 µM): 86% (active) | growth inhibition ([12]; at 1.2 µM): -2% | growth inhibition ([12]; at 3.7 µM): 0% | growth inhibition ([12]; at 11.0 µM): 0% | growth inhibition ([12]; at 33.0 µM): 10% | growth inhibition ([12]; at 100.0 µM): 92% (active) | growth inhibition [13, 17]: -120% | growth inhibition [13, 18]: -30% | growth inhibition ([13]; at 50.0 µM): 84.5% (active) | growth inhibition ([14]; at 1.2 µM): 1% | growth inhibition ([14]; at 3.7 µM): 8% | growth inhibition ([14]; at 11.0 µM): 31% | growth inhibition ([14]; at 33.0 µM): 72% (active) | growth inhibition ([14]; at 100.0 µM): 97% (active)
